Screening data deposited in PubChem BioAssay by SRMLSC.
Spn PMK inh – S. pneumoniae PMK inhibitors, primary screen, biochemical, mevalonate pathway, pilot trial included; phosphomevalonate kinase (Streptococcus pneumoniae D39); purified PMK, PK/LDH-coupled NADH absorbance 340 nm; inhibition, % at 10 µM; 65,000 compounds, 0.49% hits;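 active = top-ranked compounds by inhibition in the single 10 µM screen, taking a fixed number of the strongest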;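 note: 0% = full reaction with DMSO carrier and 100% = background rate without enzyme reaction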
Fluor 339 460 – intrinsic fluorescence of library compounds, ex339/em460 – biochemical, MLSMR library, data from DPM-DC assay, artefact control, profiling panel | 65,000 compounds, 5.5% hits | fluorescence fold increase at 10 µM | compound autofluorescence, ex339/em460 nm, NADH buffer; stronger effect = higher value; 1 = no-compound wells, NADH background;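 active = at 10 µM, mean starting fluorescence two-fold or more over control wells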;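 note: signal is the first read of a kinetic run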
MK inhibit – S. pneumoniae MK inhibitors, primary screen, biochemical, PK/LDH-coupled NADH absorbance | 65,000 compounds, 0.48% hits | mevalonate kinase [Streptococcus pneumoniae D39] | AID 555, 2006 | inhibition, % at 10 µM | purified MK, PK/LDH-coupled NADH absorbance 340 nm;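 active = ranked among the strongest by inhibition in the single 10 µM screen, a fixed top-ranked set picked for dose follow-up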
Abs 340nm – compound light absorbance at 340 nm, profiling panel, artefact control, biochemical, MLSMR library, data from PS, PMK, MK assays. compound absorbance at 340 nm, fold over control. fold change at 10 µM. 65,000 tested, under 10 active. AID 708, 2007;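 active = at 10 µM dose, initial 340 nm absorbance at least 2 fold that of control wells; inactive = change under 2 fold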;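 note: initial absorbance extrapolated from kinetic A340 decline of NADH oxidation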
DPM-DC inhibit – S. pneumoniae DPM-DC inhibitors, primary screen, biochemical, PK/LDH-coupled NADH fluorescence. 65,000 compounds, 0.49% hits. diphosphomevalonate decarboxylase (Streptococcus pneumoniae D39). purified DPM-DC. calls only at 10 µM;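 active = the 320 compounds with the highest percent inhibition in the single-dose primary screen, excluding strongly autofluorescent ones, cut at about 32% in these data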;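 note: kinetic rate of NADH fluorescence loss reporting ADP formed by the decarboxylase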
NADH coupling – inhibitors of PK/LDH coupling enzymes, profiling panel, artefact control, biochemical, MLSMR library. coupled PK/LDH NADH assays, four targets. IC50, µM (doses to about 10 µM), inactives show at the top dose inhibition. 65,000 compounds, 0.02% hits. AID 774, 2007;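 active = single-dose screening hits from any of four coupled enzyme assays that gave an IC50 when retested across doses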;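 note: the DPM-DC format reads NADH fluorescence rather than 340 nm absorbance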
Active calls of the source: *; i = inactive; nt = not tested or not shown; + = active, no number. Rows were chosen to be rich in hits. Some 6.3% of all compounds tested hit in one or more screens of this group.

SMILES	Spn PMK inh	Fluor 339 460	MK inhibit	Abs 340nm	DPM-DC inhibit	NADH coupling
CCN(C(=O)COc1ncnc2ccc(Br)cc12)C1CCS(=O)(=O)C1 (configuration not stated)	13.0	1.04	0.0	1.01	i	4.0%
Cc1cccc(N2CCN(C(=O)c3cc4c(=O)n(C)c5ccccc5c4n3C)CC2C)c1 (configuration not stated)	3.0	1.11	11.0	1.04	i	5.0%
CCNC(=O)c1cc2c(=O)n3cccc(C)c3nc2n1C	10.0	4.98*	7.0	1.09	nt	9.0%
COC(=O)c1ccc(CNC(=O)COc2ccccc2Br)o1	6.0	1.07	8.0	1	i	3.0%
Cc1cnc(C(=O)Nc2ccccc2-c2ccc(C)o2)cn1	0.0	1.12	4.0	1.06	i	1.0%
COc1ccc(-c2nc(C#N)c(N3CCCCCC3)o2)cc1	0.0	2.26*	2.0	1.1	nt	1.0%
O=C1C(=O)N(CCN2CCOCC2)C(c2ccncc2)/C1=C(/O)c1ccc2c(c1)OCO2 (configuration not stated)	0.0	1.09	79.0*	1.15	i	26.0%
CC(=O)NC(Cc1ccc(F)cc1)C(=O)N1CCN(C(=O)NCc2ccccc2)CC1 (configuration not stated)	3.0	1.06	0.0	0.98	i	1.0%
Cc1nc2c(C)cccn2c1/C(O)=C1\C(=O)C(=O)N(CCN(C)C)C1c1ccncc1 (configuration not stated)	10.0	1.06	9.0	1.08	i	6.0%
CCN(CC)CCNC(=O)c1cc2c(-c3ccc(Cl)cc3)nn(C)c2s1	2.0	2.15*	7.0	1.1	nt	5.0%
CC(C)Cn1nc(NC(=O)C(C)(C)C)c2cc3ccccc3nc21	5.0	1.66	0.0	1.01	i	6.0%
COc1ccc2[nH]c(C(=O)O)c(CCNC(C)=O)c2c1	11.0	2.49*	3.0	1.01	i	12.0%
CN(CCc1ccccn1)S(=O)(=O)c1ccccc1F	0.0	1.04	16.0	1.05	i	5.0%
CCCCCC(C(=O)O)C(C)CC(=O)NC1CCCCC1 (configuration not stated)	6.0	1.07	10.0	0.99	i	5.0%
COCCCn1c(CCC(=O)O)ccc1-c1cccs1	5.0	3.95*	12.0	1.05	nt	9.0%
CC1CCN(C(=O)CN2C(=O)C(C)(C)Oc3ccc(C(=O)NC4CCCC4)cc32)CC1	12.0	1.04	9.0	0.99	i	3.0%
COCCNC(=O)c1ccc2c(c1)NC(=O)CS2	27.0*	1.03	8.0	1	i	12.0%
CC(=O)N(Cc1cccnc1)Cc1cc2ccc(C)cc2[nH]c1=O	11.0	1.37	8.0	1.05	i	9.0%
COc1ccccc1N1CCN(C(=O)c2cc(-c3cccc(Cl)c3)on2)CC1	11.0	1	4.0	1.01	i	5.0%
c1csc(-c2noc(COc3ccc4c(c3)CCCC4)n2)c1	0.0	1.13	4.0	1.02	i	1.0%
O=C(NC1CC1)c1ccc(S(=O)(=O)NC2CCCCCC2)cc1	5.0	1.1	0.0	1.01	i	2.0%
CC(C(=O)NC1CCCC1)N(Cc1ccco1)C(=O)c1snc(C(=O)NC2CCCC2)c1N (configuration not stated)	20.0	2.36*	1.0	1.03	i	15.0%
CCOc1ccccc1-c1nc(C(N)=O)c2[nH]c(=O)n(-c3ccc(F)cc3)c2n1	13.0	2.14*	10.0	1.07	nt	12.0%
CCOC(=O)Cn1c(=O)oc2cc(S(=O)(=O)NCCc3ccc(OCC)c(OCC)c3)ccc21	11.0	1.08	0.0	1.03	i	4.0%
COc1ccc(OC)c(CC(NC(C)=O)C(=O)NC2CCN(c3nc(C)cc(C)c3C#N)CC2)c1 (configuration not stated)	0.0	2.82*	12.0	1.02	i	10.0%
SMILES	Spn PMK inh	Fluor 339 460	MK inhibit	Abs 340nm	DPM-DC inhibit	NADH coupling
Cc1ccc2[nH]c(=O)c(CN(CCO)C(=O)NCc3ccccc3)cc2c1	9.0	1.54	3.0	1	i	6.0%
Cc1cc(OCC(=O)N2CCOCC2)cc2oc(=O)c3ccccc3c12	0.0	2.89*	0.0	1.02	nt	0.0%
Cc1ccc(-n2c(SCc3cc(=O)n4ccsc4n3)nnc2-c2cccnc2)c(C)c1	4.0	1.11	5.0	1.07	i	3.0%
COc1ccc(S(=O)(=O)C(C#N)c2nc3ccccc3nc2N2CCCCC2)cc1 (configuration not stated)	0.0	1.76	12.0	1.09	i	11.0%
CCn1cc(C(=O)N2CCOCC2)c(=O)c2cc(S(=O)(=O)N(C)C3CCCCC3)ccc21	8.0	1	1.0	1.01	i	5.0%
Cc1cc(NCCCn2ccnc2)n2c(nc3ccccc32)c1C#N	1.0	3.35*	4.0	1.01	nt	1.0%
Cc1nc(NCc2ccco2)c2c3c(sc2n1)CCC3	1.0	1.12	4.0	1.03	i	2.0%
CCOc1cc(C(=O)NCc2nnc(SCC(=O)OC)n2C)cc(OCC)c1OCC	12.0*	1.03	0.0	1	i	12.0%
CCOC(=O)N1CCN(Cc2nc3c(c(=O)[nH]c(=O)n3C)n2Cc2cc(C)ccc2C)CC1	2.0	1.15	2.0	0.97	i	3.0%
CCOC(=O)c1nn(-c2ccc3c(c2)CCN3C(C)=O)cc1O	0.0	2.2*	6.0	1.13	nt	3.0%
O=C(Cc1ccccc1)Nc1ccc2oc(-c3ccncc3)nc2c1	2.0	3.86*	8.0	1.07	nt	5.0%
O=C(Nc1ccccc1C(=O)NCc1ccco1)c1ccco1	12.0	1.11	0.0	1.01	i	4.0%
CCS(=O)(=O)NCc1csc(C)n1	13.0	1.07	4.0	0.97	i	6.0%
CCn1c(/C=N/n2cnnc2)nc2ccccc21	12.0	2.15*	3.0	1.17	nt	8.0%
Cc1cc(=O)oc2cc(OCC(=O)N3CCCC(C)C3)ccc12 (configuration not stated)	13.0	2.69*	2.0	1.04	i	7.0%
CC(C)C(NS(=O)(=O)c1ccc2c3c(cccc13)C(=O)N2)C(=O)O (configuration not stated)	0.0	2.19*	2.0	1.11	nt	1.0%
O=C1CC(c2ccc(S(=O)(=O)N3CCN(c4ccccc4)CC3)cc2)CN1 (configuration not stated)	7.0	1.01	11.0	0.99	i	11.0%
CC(C(=O)NCC1CCCO1)n1cccc1C(=O)c1ccccc1 (configuration not stated)	13.0	1.01	0.0	1.05	i	4.0%
CN1CCN(C2CCCCCC2)CC1	0.0	1.08	11.0	1.03	i	4.0%
O=C(O)c1cc2c(s1)-c1ccccc1OC2	3.0	2.22*	9.0	1.16	nt	6.0%
CC(Nc1nc(N2CCN(S(C)(=O)=O)CC2)nc2ccccc12)c1ccccc1 (configuration not stated)	2.0	2.08*	13.0	1.1	nt	8.0%
